Reference: the supplement of paper PMC13380429

How the values were obtained:
[1] = tested on: Vero E6 infected with SARS-CoV-2; assay: morphology score (similarity to uninfected cells); higher = more like uninfected cells; settings: 24 h
[2] = tested on: Vero E6 infected with SARS-CoV-2; assay: SARS-CoV-2 infection rate relative to infected DMSO; higher = more infection, active = 60 or less; settings: 24 h

SMILES | morphology score [1] | SARS-CoV-2 infection rate [2]
CC(C)(O)[C@@H]1[C@H]2OC(=O)[C@@H]1[C@]1(O)C[C@H]3O[C@]34C(=O)O[C@H]2[C@]14C [picrotin] (10 µM) | 0.0343 | 111% (inactive)
O=C1c2c(O)cccc2C([C@@H]2O[C@H](CO)[C@@H](O)[C@H](O)[C@H]2O)c2cc(CO)cc(O)c21 (stereo partly drawn) [aloin] (10 µM) | -0.243 | 116% (inactive)
CC1=C(C(=O)OC2CCCCC2)C(c2ccc([N+](=O)[O-])cc2)C2=C(CC(C)(C)CC2=O)N1 (stereo not drawn) (0.833333 µM) | -0.0965 | 104% (inactive)
CN(C)CCCN1c2ccccc2Sc2ccc(C(F)(F)F)cc21 [triflupromazine] (10 µM) | 0.465 | 56% (active)
Cn1cncc1[C@@](N)(c1ccc(Cl)cc1)c1ccc2c(c1)c(-c1cccc(Cl)c1)cc(=O)n2C [tipifarnib] (0.833333 µM) | 0.398 | 89% (inactive)
Cc1cc(Nc2ncc(Cl)c(Nc3ccccc3S(=O)(=O)C(C)C)n2)c(OC(C)C)cc1C1CCNCC1 [ceritinib] (0.833333 µM) | 0.182 | 104% (inactive)
Cc1cc(C)cc(C(=O)NOCCCCCC(=O)NO)c1 (10 µM) | -0.485 | 124% (inactive)
CCCCC(=O)O[C@]1(C(=O)CO)CC[C@H]2[C@@H]3CCC4=CC(=O)CC[C@]4(C)[C@H]3[C@@H](O)C[C@@]21C [hydrocortisone-valerate] (10 µM) | 0.0807 | 107% (inactive)
O=CN1CCC(C(=O)NCCN2CCC(=C3c4ccccc4C=Cc4ccccc43)CC2)CC1 (10 µM) | 0.0149 | 100% (inactive)
Cn1ccnc1S [methimazole] (10 µM) | -0.0741 | 108% (inactive)
COc1ccc(-c2nc(-c3ccc(-c4cccc(Cl)c4)o3)[nH]c2-c2ccc(OC)cc2)cc1 [neurodazine] (10 µM) | 0.198 | 70% (inactive)
CC(C)(C)c1ccc(C(O)CCCN2CCC(C(O)(c3ccccc3)c3ccccc3)CC2)cc1 (stereo not drawn) [terfenadine] (10 µM) | 0.133 | 96% (inactive)
CSc1ccc(OCc2ncc([N+](=O)[O-])n2C)cc1 [fexinidazole] (10 µM) | -0.0351 | 114% (inactive)
O=C(CCCCCCNC(=O)c1cnc(N(c2ccccc2)c2ccccc2)nc1)NO (0.833333 µM) | -0.13 | 106% (inactive)
C[C@@H]1CC(=O)c2c(ccc3c2C(=O)c2cccc(O)c2C3=O)C1 [ochromycinone] (10 µM) | -0.0461 | 105% (inactive)
CC(=O)Nc1ccc(OCC(O)CNC(C)C)cc1 (stereo not drawn) [practolol] (10 µM) | -0.0762 | 106% (inactive)
N#Cc1c[nH]c2c(C(=O)N3CCN(CCc4ccc(F)cc4)CC3)cccc12 [pruvanserin] (10 µM) | 0.117 | 98.5% (inactive)
CC(=O)N[C@H]1[C@@H](O)[C@H](O)[C@@H](CO)O[C@@H]1O [N-acetylmannosamine] (10 µM) | 0.18 | 100% (inactive)
NC(=O)NCCC[C@H](N)C(=O)O [L-citrulline] (10 µM) | 0.035 | 112% (inactive)
CCOC(=O)[C@H](CCc1ccccc1)N[C@@H](C)C(=O)N1[C@H](C(=O)O)C[C@H]2CCCC[C@@H]21 [trandolapril] (10 µM) | 0.00679 | 106% (inactive)
CC(C)C[C@H](NC(=O)[C@@H](Cc1c[nH]c2ccccc12)NC(=O)[C@H](Cc1ccc(O)cc1)NC(=O)[C@H](CO)NC(=O)[C@H](Cc1c[nH]c2ccccc12)NC(=O)[C@H](Cc1c[nH]cn1)NC(=O)[C@@H]1CCC(=O)N1)C(=O)N[C@@H](CCCNC(=N)N)C(=O)N1CCC[C@H]1C(=O)NCC(N)=O [triptorelin] (10 µM) | -0.0195 | 110% (inactive)
CCOc1cc(OCC)c(C(=O)CCC(=O)O)cc1OCC [trepibutone] (10 µM) | -0.0558 | 106% (inactive)
CC1(C)Oc2ccc(C#N)cc2[C@@H](N2CCCC2=O)[C@@H]1O [levcromakalim] (10 µM) | 0.221 | 97% (inactive)
OC(CCCN1CCCCC1)(c1ccccc1)c1ccccc1 [diphenidol] (10 µM) | -0.109 | 104% (inactive)
CSc1cc2c(cc1C(F)(F)F)N(C(=O)Nc1cccnc1)CC2 (10 µM) | -0.166 | 112% (inactive)
COc1cc(N)c(Cl)cc1C(=O)NC1CN2CCC1CC2 (stereo not drawn) [zacopride] (10 µM) | 0.169 | 89% (inactive)
O[C@@H]1CCCC[C@H]1N1CCC(c2ccccc2)CC1 (racemic) [vesamicol] (10 µM) | 0.23 | 98.5% (inactive)
O=C(NC[C@H](O)CO)c1ccncc1Nc1ccc(I)cc1F (0.833333 µM) | -0.139 | 114% (inactive)
O=C1NCCNC1c1cccs1 (stereo not drawn) [tenilsetam] (10 µM) | 0.095 | 106% (inactive)
